# High-throughput results deposited in PubChem BioAssay by ICCB-Longwood Screening Facility, Harvard Medical School.
# MenB inh: M. tuberculosis MenB inhibitors, primary screen, biochemical, absorbance. 1,4-dihydroxy-2-naphthoyl-CoA synthase (Mycobacterium tuberculosis (strain ATCC 25618 / …. MenB enzyme assay, absorbance read-out. AID 540299, 2011. inhibition, % (no concentration beside the values). actives 0.43% (n = 100,000); in the data active = inhibition above about 21%, passing the limit was not always enough
# MbtI inh: MbtI salicylate synthase inhibitors, primary screen, biochemical, fluorescence intensity. P9WFX0. purified MbtI enzyme, fluorescence intensity read-out. inhibition, % (concentration not given with the values). actives 0.89% (n = 100,000). AID 493033, 2011; in the data active = inhibition mostly above about 56%, no sharp cut-off; inactive = mostly below about 77%
# PV pol inh: poliovirus RdRp elongation inhibitors, primary screen, biochemical, fluorescence polarization, total intensity | AID 588519, 2011 | actives 0.66% (n = 150,000) | Genome polyprotein (Poliovirus type 1 (strain Mahoney)), P03300 | poliovirus polymerase elongation; active compounds read low | % elongation, % (compound at 16.7 µg/mL); in the data active = % elongation below about 90%
# Target sequence (P03300 1749-2209 limits assumed): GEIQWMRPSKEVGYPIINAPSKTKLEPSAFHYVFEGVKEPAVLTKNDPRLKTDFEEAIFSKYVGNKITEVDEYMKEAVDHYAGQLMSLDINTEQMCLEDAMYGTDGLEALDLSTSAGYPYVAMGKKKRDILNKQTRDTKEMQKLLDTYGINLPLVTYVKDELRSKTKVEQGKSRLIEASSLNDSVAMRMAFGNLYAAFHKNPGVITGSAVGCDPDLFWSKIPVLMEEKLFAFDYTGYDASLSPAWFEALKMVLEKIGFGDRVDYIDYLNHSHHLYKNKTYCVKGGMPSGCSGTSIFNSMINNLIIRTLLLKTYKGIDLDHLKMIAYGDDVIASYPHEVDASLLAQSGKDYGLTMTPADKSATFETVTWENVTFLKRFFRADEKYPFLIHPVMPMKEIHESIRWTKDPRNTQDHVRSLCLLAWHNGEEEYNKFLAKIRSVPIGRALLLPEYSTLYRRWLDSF
# The depositor's hits bear a star; . = no result given. A selection: hits, their analogues and other compounds. The true share with any hit is near 1.4%.
SMILES,MenB inh,MbtI inh,PV pol inh
CCN(CC)CC(=O)Oc1ccc(NC2=NS(=O)(=O)c3ccccc32)cc1,-31,7,102
O=C(CSc1nnc(-c2cc3ccccc3[nH]2)n1-c1ccccc1)NC1CCS(=O)(=O)C1 (stereo not given),2,0,100
COc1ccc(C(CC(=O)Nc2cccnc2)N2Cc3ccccc3C2=O)cc1 (stereo not given),-11,-11,102
O=c1[nH]c(CN2CCOCC2)nc2ccccc12,-13,-1,70*
CC(=O)Nc1ccc(N=Nc2ccc(O)cc2)cc1,-234,13,105
O=C1c2ccccc2C(=O)N1CCSc1ccccc1,-4,6,100
CC1=C(/C=C/C(C)=C/C=C/C(C)=C/C(=O)Nc2ccc(O)cc2)C(C)(C)CCC1,8,-18,101
O=c1cc(CSc2nnc(-c3cccnc3)o2)c2cc3c(cc2o1)CCC3,-10,8,98
O=C(/C=C/c1ccccc1)Oc1ccccc1,-11,5,104
CC(C)C(NC(=O)c1ccc(C23CC4CC(CC(C4)C2)C3)cc1)C(=O)NCC1CCCO1 (stereo not given),4,1,100
COc1ccc(-c2cc(N)n[nH]2)c(OC)c1,-66,-62,102
O=C(CSc1nnc(SCC(=O)N2CCCC2)s1)N1CCCC1,13,91*,103
COC(=O)c1c(NC(=O)CCCOc2ccc(C)cc2)sc2c1C(C(=O)OC)CC2 (stereo not given),.,.,71*
COc1ccc(/C=C2\SC(=O)N(c3c(C)n(C)n(-c4ccccc4)c3=O)C2=O)cc1OC,-32,87*,81*
CC(C)CNC(=O)Cn1c(=O)cnc2ccccc21,-2,-1,105
Cc1cc(C)n(N)c(=O)c1C#N,-29,-17,100
CC(C)CN(CC(C)C)c1nnc(N)s1,.,-12,.
CCOC(=O)c1c(-c2ccccc2)csc1NC(=O)c1cc(-c2cccc(OC)c2)on1,.,.,71*
O=C(c1ccco1)n1c(=S)nc2ccccn21,-16,.,83*
Clc1ccc(-c2noc3ncnc(NC4CC4)c23)cc1,4,-5,102
CCOC(=O)c1cnc2ccccn2c1=O,11,105,103
Cc1ccc(-n2nnc3c(=O)n(CC#N)cnc32)cc1Cl,-12,-2,103
CN(Cc1ccccc1)C(=O)COc1ccc(S(=O)(=O)N2CCCC2)cc1,40*,-3,100
COc1ccc2o/c(=N\O)c(C(N)=O)cc2c1,-81,102*,102
O=C(NCCc1ccccc1)c1sc(=S)n2c1[nH]c(=O)c1ccccc12,-5,67,95
SMILES,MenB inh,MbtI inh,PV pol inh
Cc1sc(NC(=O)C(C)Oc2ccc(Cl)cc2Cl)c(C(N)=O)c1C (stereo not given),-23,.,75*
O=C(COc1cccc(-n2cnnn2)c1)N1CCOCC1,-1,-3,104
Cn1c(SCC(=O)c2ccc(F)cc2)nnc1-c1ccccc1Br,.,.,102
S=c1c(Cl)c(Cl)cnn1Cc1ccccc1,-50,.,67*
COc1ccc(CC(N)=O)cc1OC,5,-8,100
Cc1cc(-n2sc3ccccc3c2=O)c2ccccc2n1,2,-2,121
CN(c1ccc(-c2csc(-c3cccs3)n2)cc1)S(C)(=O)=O,-18,39,88*
C=CCC1CC=CC(C)N1C(=O)OCc1ccccc1 (stereo not given),-24,-12,106
N#Cc1ccc(COC(=O)c2cnc3ncccn3c2=O)cc1,-2,106,103
O=C1NCCCC1C(=O)NCCc1c[nH]c2ccc(OCc3ccccc3)cc12 (stereo not given),-27,.,107
CN1C(=O)NC(=O)/C(=C\C=C\c2ccccc2)C1=O,-40,84*,102
O=C(NCCc1cccs1)C1CCN(Cc2cnn(-c3ccccc3)c2-n2cccc2)CC1,14,-6,100
O=C(CSc1nnc(-c2ccccc2)o1)c1cccc(C(F)(F)F)c1,-6,-9,108
NNC(=O)c1cccc(S(=O)(=O)Nc2ccccc2Cl)c1,-13,-7,102
CCOC(=O)c1c(NC(=O)/C=C/c2ccc(OC)c(OC)c2)sc(C(C)=O)c1C,.,.,92
O=c1c2cnn(-c3ccccc3)c2nc(-c2ccco2)n1-c1ccccc1,.,-7,.
CCC(C)NS(=O)(=O)c1ccc(S(=O)(=O)N(Cc2ccc(C)o2)C2CCCC2)cc1 (stereo not given),33*,-2,102
N#CSC1CC(=O)N(c2ccc(F)cc2)C1=O (stereo not given),-11,99*,103
NC(=O)c1cc(NC(=O)/C=C/c2cccc(F)c2)cc(C(N)=O)c1,5,38,99
Cn1cnnc1Sc1nc(CN2CCOCC2)nc2scc(-c3ccccc3)c12,-29,-3,105
Cc1nn(C)c(C)c1Nc1cnn(-c2ccccc2)c(=O)c1Cl,-8,16,101
Cc1ccc(/C=c2/sc3nc(=O)cnn3c2=O)cc1,0,5,.
O=C1/C(=C\c2ccc(Br)o2)CCC/C1=C\c1ccc(Br)o1,8,86,100
COC(=O)C1=NOC2C(=O)N(c3ccc(C)cc3)C(=O)C12 (stereo not given),-8,9,99
COC(=O)c1nn(-c2ccc(OC)cc2)c(=O)c2c(N)sc(C)c12,-55,77*,83*
SMILES,MenB inh,MbtI inh,PV pol inh
CCCCNC(=O)C1CCN(S(=O)(=O)CC)CC1,-15,-21,100
CCCc1cc(NCc2cccnc2)n2c(nc3ccccc32)c1C#N,-22,71,103
O=C(O)C1CSC2c3ccccc3C(=O)N12 (stereo not given),39*,-4,101
O=C1CSCC(=O)N1c1ccc(Cl)cc1,11,4,93
O=C(NC1CC1)c1cc2cc(Cl)ccc2oc1=O,11,-8,102
CC(OC(=O)c1ccc(S(=O)(=O)C(F)F)cc1)C(=O)N1CCOCC1 (stereo not given),-12,-7,97
Cc1csc(Nc2ccccc2)[n+]1CCO,.,-10,103
O=c1[nH]c2ccc(S(=O)(=O)Nc3ccc(O)cc3)cc2[nH]1,6,-6,104
COC(=O)c1cccc(NC(=O)Cc2csc(C)n2)c1,5,0,101
O=C1C=CC(=O)N1Cc1ccccc1,-3,-13,103
Cc1ccc(CN(C)C(=S)NCc2ccccc2)o1,-10,-1,100
Cc1cc(NC(=O)c2cc3c(s2)CCCC3)no1,.,-9,104
Cc1ccccc1NC(=O)Nc1ccccc1C,-12,-7,102
O=C(Cc1ccccc1)Nc1sc2c(c1C(=O)Nc1ccccc1)CCCCC2,.,.,100
Cc1ccccc1Nc1nc(N)nc(COC(=O)CCCN=C2NS(=O)(=O)c3ccccc32)n1,-1,-8,86*
CSc1ncc(F)c(N(C)C)n1,-7,.,102
COc1ccccc1C(C)NCC(=O)Nc1ccccc1C(=O)NC1CC1 (stereo not given),12,-12,105
CC(=O)Nc1ccc(NC(=O)C(C)Oc2ccccc2)cc1 (stereo not given),.,-4,98
CNc1nc(-c2ccc3c(c2)CCN3C(=O)C(C)C)cs1,35*,14,103
c1csc(NC2CCCCC2)n1,.,.,101
COC(=O)c1c(NC(=O)COc2cc(C)c(Cl)c(C)c2)sc2c1CCCC2,.,.,90*
CC(C)C(=O)Nc1nnc(-c2ccccc2)s1,-7,.,87*
COC(=O)c1c(NC(=O)COc2ccc(Cl)cc2C)sc2c1CCCCC2,.,.,85*
CCOc1ccc(-c2cn3c(n2)sc2cc(C(=O)NCCCN(CC)CC)ccc23)cc1,.,.,101
CC1CN(C(C)(C)C)CCC1(O)c1ccccc1 (stereo not given),34*,-1,101
Cc1ccc2ncc(-c3ccc4c(N)c(C)ccc4n3)cc2c1,-35,.,17*
Cc1cc(NCCO)n2c(nc3ccccc32)c1C#N,-25,-35,101
O=C(c1cc(-c2ccccc2)nn1-c1ccccc1)N(C1CC1)C1CCS(=O)(=O)C1 (stereo not given),-20,-9,99
